Source: PubChem BioAssay (Tox21)
“And” between values parts separate entries of the source, which are not always exact repeats. Identical values can stand only once. The source holds several records for some structures; these can differ, active in one and inactive in another. The source made the active and inactive calls. Unless noted, calls follow the shape of the dose curve; as a rule, active = well fitted curve in the direction sought with a large enough effect in the repeat runs; inconclusive = weak or mixed curves; inactive = no such curve, though single readings can be large; an effect the other way counts as inactive or inconclusive.

Legend:
[1] = qHTS assay to identify small molecule antagonists of the thyroid receptor (TR) signaling pathway - cell viability counter screen (AID 743064); also: nearly all actives have a fitted effect of over 50% in size; also: potency is read from the fitted curve at half-maximal effect
Outline: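 Fluorescence from CellTiter-Fluor, added after 23.5 h exposure at 37 °C, reported viability of GH3.TRE-Luc cells co-treated with compound and 1 nM T3. Measured in the same wells as the luciferase TR readout.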

[2] = qHTS assay to identify small molecule antagonists of the thyroid receptor (TR) signaling pathway (AID 743065); also: nearly all actives have a fitted effect of over 55% in size; also: potency is read from the fitted curve at half-maximal effect
Outline: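 GH3.TRE-Luc rat pituitary cells carrying two TR response elements driving luciferase were plated for 4 h, given compound plus 1 nM T3 (final), and incubated 23.5 h at 37 C. ONE-Glo luminescence measured reporter inhibition; CellTiter-Fluor fluorescence tracked cytotoxicity.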

[3] = system: thyroid hormone receptor (rat, GH3 cells); experiment: qHTS assay to identify small molecule agonists of the thyroid receptor (TR) signaling pathway (AID 743066; calls by dose curve)
[4] = target: Estrogen receptor (Homo sapiens) (UniProt P03372); experiment: qHTS assay to identify small molecule antagonists of the estrogen receptor alpha (ER-alpha) signaling pathway (AID 743069; active = well fitted curve in the direction sought with a large enough effect in the signal ratio in the repeat runs, not every such curve was filed as active; inconclusive = weak or mixed curves, or effect the other way; inactive = no such curve, though single readings can be large or run the other way; the % refers to the signal ratio; also: potency is read from the fitted curve at half-maximal effect)
Sequence of Estrogen receptor (Homo sapiens) (P03372 whole entry, looked up): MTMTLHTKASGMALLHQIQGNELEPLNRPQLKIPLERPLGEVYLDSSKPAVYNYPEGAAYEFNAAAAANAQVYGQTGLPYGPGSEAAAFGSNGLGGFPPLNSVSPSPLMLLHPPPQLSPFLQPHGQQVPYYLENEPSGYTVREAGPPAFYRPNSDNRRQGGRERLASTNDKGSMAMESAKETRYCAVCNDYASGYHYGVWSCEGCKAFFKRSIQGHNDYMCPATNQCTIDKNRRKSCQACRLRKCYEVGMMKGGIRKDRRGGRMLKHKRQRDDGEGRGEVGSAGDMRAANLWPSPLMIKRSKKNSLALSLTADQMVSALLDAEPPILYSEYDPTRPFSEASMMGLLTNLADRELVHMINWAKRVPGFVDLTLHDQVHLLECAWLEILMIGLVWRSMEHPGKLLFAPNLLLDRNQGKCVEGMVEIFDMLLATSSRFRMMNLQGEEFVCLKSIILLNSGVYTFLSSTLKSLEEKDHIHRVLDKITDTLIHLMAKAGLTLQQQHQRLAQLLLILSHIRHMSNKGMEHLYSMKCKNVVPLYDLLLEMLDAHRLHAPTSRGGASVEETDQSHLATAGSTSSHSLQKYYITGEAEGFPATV
Outline: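 HEK293 cells stably carrying an ER-alpha-UAS-bla beta-lactamase reporter were pre-cultured overnight in 2% charcoal-stripped FBS medium. Test compounds in DMSO were added together with 17beta-estradiol for 18 hr at 37C. Read-out was fluorescence after 2 hr with LiveBLAzer B/G FRET substrate at room temperature.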

[5] = qHTS assay to identify small molecule antagonists of the estrogen receptor alpha (ER-alpha) signaling pathway - cell viability counter screen (AID 743074; calls by dose curve; also: nearly all actives have a fitted effect of over 45% in size)
[6] = target: Estrogen receptor (Homo sapiens) (UniProt P03372); experiment: qHTS assay to identify small molecule agonists of the estrogen receptor alpha (ER-alpha) signaling pathway (AID 743075; calls by dose curve; also: potency is read from the fitted curve at half-maximal effect)
[7] = target: Estrogen receptor (Homo sapiens) (UniProt P03372); experiment: qHTS assay to identify small molecule agonists of the estrogen receptor alpha (ER-alpha) signaling pathway using the BG1 cell line (AID 743079); details: BG1Luc4E2 cells, ERE-luciferase agonist, 22 h; activation: at 70.3 µM (top of the series); also: nearly all actives have a fitted effect of over 20% in size
[8] = qHTS assay to identify small molecule antagonists of the estrogen receptor alpha (ER-alpha) signaling pathway using the BG1 cell line - cell viability counter screen (AID 743081);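 also: compound given together with 17beta-estradiol as the ER stimulus; nearly all actives have a fitted effect of over 45% in size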
[9] = target: Aromatase (Homo sapiens) (UniProt P11511); experiment: qHTS assay to identify aromatase inhibitors (AID 743083); also: nearly all actives have a fitted effect of over 55% in size; also: potency is read from the fitted curve at half-maximal effect
Sequence of Aromatase (Homo sapiens) (P11511 whole entry, looked up): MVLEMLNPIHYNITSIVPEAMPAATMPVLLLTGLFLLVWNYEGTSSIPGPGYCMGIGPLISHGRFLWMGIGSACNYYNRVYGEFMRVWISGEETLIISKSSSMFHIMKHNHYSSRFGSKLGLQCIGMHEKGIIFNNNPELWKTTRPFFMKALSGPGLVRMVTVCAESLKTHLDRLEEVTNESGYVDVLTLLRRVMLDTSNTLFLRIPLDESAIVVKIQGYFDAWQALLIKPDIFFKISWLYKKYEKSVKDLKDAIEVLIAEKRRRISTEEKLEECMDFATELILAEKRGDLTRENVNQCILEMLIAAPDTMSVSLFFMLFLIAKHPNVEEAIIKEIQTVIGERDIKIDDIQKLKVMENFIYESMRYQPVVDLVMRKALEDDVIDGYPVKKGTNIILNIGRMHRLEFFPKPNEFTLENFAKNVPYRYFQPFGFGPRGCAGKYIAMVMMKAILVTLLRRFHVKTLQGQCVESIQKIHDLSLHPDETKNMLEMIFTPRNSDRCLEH

[10] = qHTS assay to identify aromatase inhibitors - cell viability counter screen (AID 743084);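 also: cells stimulated with testosterone during compound exposure; nearly all actives have a fitted effect of over 55% in size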; also: potency is read from the fitted curve at half-maximal effect
[11] = target: Peroxisome proliferator-activated receptor gamma (Homo sapiens) (UniProt P37231); experiment: qHTS assay to identify small molecule agonists of the peroxisome proliferator-activated receptor gamma (PPARg) signaling pathway (AID 743094; active = well fitted activation curve with a large enough effect in the signal ratio in the repeat runs, not every such curve was filed as active; inconclusive = weak or mixed curves, or effect the other way; inactive = no such curve, though single readings can be large or run the other way; the % refers to the signal ratio)
Sequence of Peroxisome proliferator-activated receptor gamma (Homo sapiens) (P37231 whole entry, looked up): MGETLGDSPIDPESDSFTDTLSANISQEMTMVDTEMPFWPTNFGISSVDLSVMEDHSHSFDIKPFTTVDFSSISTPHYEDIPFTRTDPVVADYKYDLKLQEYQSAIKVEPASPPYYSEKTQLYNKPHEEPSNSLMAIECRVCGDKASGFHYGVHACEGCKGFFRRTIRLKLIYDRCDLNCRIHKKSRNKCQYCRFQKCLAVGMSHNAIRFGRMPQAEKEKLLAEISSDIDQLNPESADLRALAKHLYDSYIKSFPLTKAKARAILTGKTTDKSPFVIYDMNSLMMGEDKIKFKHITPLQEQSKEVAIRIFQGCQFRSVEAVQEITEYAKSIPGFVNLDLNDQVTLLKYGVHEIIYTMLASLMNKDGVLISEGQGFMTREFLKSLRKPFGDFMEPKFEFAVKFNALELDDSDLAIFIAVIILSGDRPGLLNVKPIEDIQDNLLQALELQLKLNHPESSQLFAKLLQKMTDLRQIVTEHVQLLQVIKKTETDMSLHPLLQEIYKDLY
Outline: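 Beta-lactamase FRET fluorescence was the read-out after a 1 h room-temperature substrate step, following 17 h compound treatment at 37C of HEK293H cells expressing a UAS-driven bla reporter responsive to PPARg.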

[12] = target: Peroxisome proliferator-activated receptor gamma (Homo sapiens) (UniProt P37231); experiment: qHTS assay to identify small molecule antagonists of the peroxisome proliferator-activated receptor gamma (PPARg) signaling pathway (AID 743191; calls by dose curve; also: nearly all actives have a fitted effect of over 30% in size)
Outline: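 GeneBLAzer PPARg UAS-bla HEK293H cells carrying a UAS-driven beta-lactamase reporter were plated at 3000 cells/well, preincubated 5 h at 37C, then given compound for 17 h at 37C; LiveBLAzer B/G FRET substrate was read after 1 h at room temperature.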

[13] = qHTS assay to identify small molecule antagonists of the peroxisome proliferator-activated receptor gamma (PPARg) signaling pathway - cell viability counter screen (AID 743194); details: Potency: co-treated with 50 nM rosiglitazone unless noted; also: nearly all actives have a fitted effect of over 55% in size
Outline: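 PPARg-UAS-bla HEK293H cells were plated, rested 5 h at 37 C, then treated with compounds plus rosiglitazone (50 nM final) for 17 h at 37 C; viability was then read by CellTiter-Glo luminescence after 30 min at room temperature.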

[14] = qHTS assay for small molecule agonists of the antioxidant response element (ARE) signaling pathway - cell viability counter screen (AID 743203; calls by dose curve; also: nearly all actives have a fitted effect of over 55% in size; also: potency is read from the fitted curve at half-maximal effect)
Outline: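 HepG2 cells carrying ARE-driven beta-lactamase; 2,000 cells/well; 5 hrs plating; compound pinned from DMSO; 16 hrs 37C/5% CO2; CellTiter-Glo added; 30 min RT; luminescence.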

[15] = qHTS assay for small molecule activators of the heat shock response signaling pathway - cell viability counter screen (AID 743209); also: nearly all actives have a fitted effect of over 50% in size
Outline: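 Luminescence from CellTiter-Glo, added after the beta-lactamase FRET read, gave the viability signal. Cells were HSE-bla HeLa treated with DMSO-dissolved compounds for 5 h at 37 C following overnight plating.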

[16] = qHTS assay for small molecule activators of the heat shock response signaling pathway (AID 743210; active = well fitted activation curve with a large enough effect in the signal ratio in the repeat runs, with a control signal flat, not every such curve was filed as active; inconclusive = weak or mixed curves; the % refers to the signal ratio)
Outline: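 HSE-bla HeLa cells (beta-lactamase reporter under heat shock response elements) were exposed to compounds for 5 h at 37 C, then loaded with LiveBLAzer B/G FRET substrate for 2.5 h at room temperature before fluorescence reading.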

[17] = qHTS assay to identify small molecule antagonists of the estrogen receptor alpha (ER-alpha) signaling pathway using the BG1 cell line (AID 743080; calls by dose curve;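 also: BG1 cells stimulated with 17beta-estradiol alongside compound; nearly all actives have a fitted effect of over 25% in size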)
Outline: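 Quantitative HTS on the Tox21 10K library: BG1 cells with endogenous ER-alpha and ERE-luciferase reporter, 17beta-estradiol stimulation, 21.5 h compound exposure, luminescence endpoint with parallel fluorescence cytotoxicity counter-read.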

[18] = qHTS assay to identify small molecule that activate the aryl hydrocarbon receptor (AhR) signaling pathway - cell viability counter screen (AID 743086);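 also: HepG2 liver cells carrying the AhR DRE luciferase reporter; nearly all actives have a fitted effect of over 45% in size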
Outline: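 HepG2-AhR-luc (HG2L7.5c1) cells, 4000/well, were preincubated 5 h at 37C, exposed to compound in qHTS format for 24 hr at 37C, then given CellTiter-Fluor for 30 min; viability was read as fluorescence in the reporter wells.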

[19] = target: Aryl hydrocarbon receptor (Homo sapiens) (UniProt P35869); experiment: qHTS assay to identify small molecule that activate the aryl hydrocarbon receptor (AhR) signaling pathway (AID 743085);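 also: HG2L7.5c1 human HepG2 liver cells with stably integrated DRE-driven firefly reporter; nearly all actives have a fitted effect of over 15% in size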
Sequence of Aryl hydrocarbon receptor (Homo sapiens) (P35869 whole entry, looked up): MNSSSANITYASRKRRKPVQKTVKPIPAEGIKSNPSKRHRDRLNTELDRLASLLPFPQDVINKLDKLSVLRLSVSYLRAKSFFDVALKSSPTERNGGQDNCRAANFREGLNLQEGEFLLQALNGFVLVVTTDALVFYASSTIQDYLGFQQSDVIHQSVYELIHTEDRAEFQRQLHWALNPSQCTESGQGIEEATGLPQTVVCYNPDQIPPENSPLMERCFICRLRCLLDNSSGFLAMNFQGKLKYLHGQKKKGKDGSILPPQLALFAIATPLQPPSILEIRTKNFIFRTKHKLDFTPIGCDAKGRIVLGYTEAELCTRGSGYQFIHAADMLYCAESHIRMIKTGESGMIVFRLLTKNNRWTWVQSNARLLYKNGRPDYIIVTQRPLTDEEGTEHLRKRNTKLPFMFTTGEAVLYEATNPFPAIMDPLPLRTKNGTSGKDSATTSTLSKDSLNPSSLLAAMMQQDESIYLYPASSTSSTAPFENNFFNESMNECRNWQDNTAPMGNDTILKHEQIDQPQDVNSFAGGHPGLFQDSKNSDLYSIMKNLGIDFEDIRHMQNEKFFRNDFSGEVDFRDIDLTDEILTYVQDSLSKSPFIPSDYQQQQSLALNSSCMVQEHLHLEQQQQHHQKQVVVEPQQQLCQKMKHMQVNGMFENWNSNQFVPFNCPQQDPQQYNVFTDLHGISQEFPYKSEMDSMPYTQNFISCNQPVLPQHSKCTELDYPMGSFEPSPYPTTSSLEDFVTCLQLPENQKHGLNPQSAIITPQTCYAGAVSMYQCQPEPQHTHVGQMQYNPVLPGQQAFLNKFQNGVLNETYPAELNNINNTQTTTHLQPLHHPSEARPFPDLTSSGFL
Outline: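 Cell line HG2L7.5c1 (human hepatoma, 20× DRE-luc). Plated, 5 h 37C, compound/DMSO added, 24 h 37C. CellTiter-Fluor 30 min 37C → fluorescence; then ONE-Glo 30 min RT → luminescence.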

[20] = qHTS assay for small molecule agonists of the antioxidant response element (ARE) signaling pathway (AID 743202; active = well fitted activation curve with a large enough effect in the signal ratio in the repeat runs, not every such curve was filed as active; inconclusive = weak or mixed curves, or effect the other way; inactive = no such curve, though single readings can be large or run the other way; the % refers to the signal ratio)
Outline: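 Read-out: LiveBLAzer B/G FRET substrate fluorescence after 2 h at room temperature, following 16 h compound treatment at 37 C of HepG2 cells carrying an ARE-driven beta-lactamase reporter.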

Measured: Potency

CCC1COC(Cn2cncn2)(c2ccc(Cl)cc2Cl)O1 (stereo not drawn)
active: [9] 24.3 µM
not listed: [17] | [18] | [19] | [20]
inactive: all other assays above

ClC1(Cl)C2(Cl)C3(Cl)C4(Cl)C(Cl)(Cl)C5(Cl)C3(Cl)C1(Cl)C5(Cl)C24Cl (stereo not drawn)
not listed: [11] | [12] | [19] | [20]
inactive: all other assays above

O=C1C(Cl)=C(Cl)C(=O)C(Cl)=C1Cl
active: [1] 15.3 µM and 13.7 µM | [2] 9.65 µM and 5.45 µM | [4] 54.9 µM [inconclusive] | [6] 43.7 µM [activator] | [9] 9.65 µM and 9.69 µM | [10] 10.8 µM and 13.7 µM
inactive: [3] | [5] | [7] | [17] | [8] | [18] | [15]
inactive and 13.7 µM (active): [14]

COc1c2c(cc3c1OCO3)CCN(C)C2
not listed: [8] | [12] | [14]
inactive: all other assays above

[O]=[Cr][O][Cr]=[O]
inactive: all assays above

CN1[C@@H]2CC[C@H]1CC(O)C2 (stereo partly drawn)
not listed: [19]
inactive: all other assays above

CNC(=O)CSP(=O)(OC)OC
not listed: [12] | [18] | [19] | [20]
inactive: all other assays above
